Records with an inconclusive call do not appear. Entries that show only a call come without a potency. A number with no mark means an inactive call. Activity calls are given as the source filed them. The call rests on the fitted dose curve; in most records, active means well fitted curve in the direction sought with a large enough effect; inconclusive means small, poorly fitted or top-dose-only effect, or another doubt; inactive means no such curve, though single readings can be large; an effect the other way counts as inactive or inconclusive.
System: Zika virus NS2B-NS3 protease
Test: Primary screen GU AMC qHTS for Zika virus inhibitors (AID 1347154); further: nearly all actives have a fitted effect of over 70% in size
Conditions: Zika NS2B-NS3 unlinked protease, AMC fluorogenic substrate; series mostly up to 54.1 µM
Outline: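 Fluorogenic AMC-substrate cleavage by noncovalent NS2B-NS3 protease complex (25 nM, pH 8.0 Tris buffer with Tween 20) followed for 15 minutes at room temperature (~20% conversion). Percent inhibition from ex340/em450 signal change, fitted by 4-parameter Hill equation.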

SMILES | Potency | activity change, negative = inhibition
O=C(COc1ccc(Cl)cc1)N1CCN(Cc2ccc3c(c2)OCO3)CC1 | inactive | –
COc1cccc(OC)c1C(=O)N[C@@H]1C(=O)N2[C@@H]1SC(C)(C)[C@@H]2C(=O)O | inactive | –
NCCC(O)(P(=O)(O)O)P(=O)(O)O | inactive | –
CN1CCN(CCCN2c3ccccc3Sc3ccc(S(=O)(=O)N(C)C)cc32)CC1 | inactive | –
COc1ccc(/C=C/C(=O)c2ccc(OC)cc2OC)cc1 | inactive | –
CC(C)=CCC1C(=O)N(c2ccccc2)N(c2ccccc2)C1=O | inactive | –
CC(=O)O[C@]1(C(C)=O)CC[C@H]2[C@@H]3C[C@H](C)C4=CC(=O)CC[C@]4(C)[C@H]3CC[C@@]21C | inactive | –
Cc1ccc(C(=O)C(C)CN2CCCCC2)cc1 (centres undefined) | inactive | –
Cc1c(F)c(N2CCNC(C)C2)cc2c1c(=O)c(C(=O)O)cn2C1CC1 (centres undefined) | inactive | –
NC(=O)CC[C@@H]1NC(=O)[C@H](Cc2ccccc2)NC(=O)[C@H](Cc2ccc(O)cc2)NC(=O)CCSSC[C@@H](C(=O)N2CCC[C@H]2C(=O)N[C@@H](CCCN=C(N)N)C(=O)NCC(N)=O)NC(=O)[C@H](CC(N)=O)NC1=O | inactive | –
CC(=O)OCC(=O)[C@@]1(O)[C@H](C)C[C@H]2[C@@H]3CCC4=CC(=O)C=C[C@]4(C)[C@@]3(F)[C@@H](O)C[C@@]21C | inactive | –
O=C(N/N=C/c1ccccc1O)c1ccncc1 | inactive | –
CC1(C)O[C@@H]2C[C@H]3[C@@H]4C[C@H](F)C5=CC(=O)C=C[C@]5(C)[C@H]4[C@@H](O)C[C@]3(C)[C@]2(C(=O)CO)O1 | inactive | –
C[C@H](CCC(=O)O)[C@H]1CC[C@H]2[C@@H]3C(=O)C[C@@H]4CC(=O)CC[C@]4(C)[C@H]3CC(=O)[C@]12C | inactive | –
COc1c2occc2c(OC)c2c(=O)cc(C)oc12 | inactive | –
CC(C)n1nc(-c2cc3cc(O)ccc3[nH]2)c2c(N)ncnc21 | inactive | –
NCCc1ccn[nH]1 | inactive | –
CN(C)CCCOc1nn(Cc2ccccc2)c2ccccc12 | inactive | –
Cc1c(C(N)=O)cc([N+](=O)[O-])cc1[N+](=O)[O-] | inactive | –
COc1ccc(CN2CCN(C(c3ccc(F)cc3)c3ccc(F)cc3)CC2)c(OC)c1OC | inactive | –

SMILES | Potency | activity change, negative = inhibition
Cc1ccccc1C(=O)Nc1ccc(C(=O)N2CCCC(N(C)C)c3ccccc32)cc1 (centres undefined) | inactive | –
O=C(CCN1CCC(c2ccccc2)C1)c1ccc2c(c1)OCCO2 (centres undefined) | inactive | –
CN(C)CCOc1ccccc1Cc1ccccc1 | inactive | –
COc1cc(C(=S)N2CCOCC2)cc(OC)c1OC | inactive | –
CN1CCN(C(c2ccccc2)c2ccccc2)CC1 | inactive | –
CCN(CCCc1ccccc1)CCCc1ccccc1 | inactive | –
O=C1[C@H]2CCCC[C@H]2C(=O)N1CCCCN1CCN(c2nsc3ccccc23)CC1 | inactive | –
CC(=O)OCC(=O)[C@@]1(O)CC[C@H]2[C@@H]3CCC4=CC(=O)C=C[C@]4(C)[C@H]3[C@@H](O)C[C@@]21C | inactive | –
Cc1nc2n(c(=O)c1CCN1CCC(c3noc4cc(F)ccc34)CC1)CCC[C@H]2O | inactive | –
COc1cccc2c1C(=O)c1c(O)c3c(c(O)c1C2=O)C[C@@](O)(C(=O)CO)C[C@@H]3O[C@H]1C[C@H](N)[C@H](O)[C@H](C)O1 | inactive | –
O=C1OC(c2ccc(O)cc2)(c2ccc(O)cc2)c2ccccc21 | inactive | –
CC1(C)O[C@@H]2C[C@H]3[C@@H]4CCC5=CC(=O)CC[C@]5(C)[C@@]4(F)[C@@H](O)C[C@]3(C)[C@]2(C(=O)CCl)O1 | inactive | –
CC1(C)O[C@@H]2C[C@H]3[C@@H]4C[C@H](F)C5=CC(=O)CC[C@]5(C)[C@H]4[C@@H](O)C[C@]3(C)[C@]2(C(=O)CO)O1 | inactive | –
CC(O)C(=O)O (centres undefined) | inactive | –
CC(O)(P(=O)(O)O)P(=O)(O)O | inactive | –
CCn1cc(C(=O)O)c(=O)c2cnc(N3CCCC3)nc21 | – | 1.94% [at 6.83 µM]
CN(C)CC/C=C1\c2ccccc2Sc2ccc(Cl)cc21 | inactive | –
C[C@]12CC[C@H]3[C@@H](CCC4=CC(=O)CC[C@@]43C)[C@@H]1CC[C@@H]2C(=O)CO | inactive | –
COc1cc(-c2ccc(=O)[nH]n2)ccc1OC(F)F | inactive | –

System: Zika virus NS2B-NS3 protease (unlinked complex)
Test: Primary screen GU Rhodamine qHTS for Zika virus inhibitors: Unlinked NS2B-NS3 protease assay (AID 1347159); further: nearly all actives have a fitted effect of over 60% in size
Conditions: Recombinant ZIKV NS2B-NS3 protease, Rhodamine110 substrate fluorescence; series mostly up to 107 µM
Outline: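 In dose–response format, inhibition of unlinked protease (25 nM) was measured with 1.5 microM bis-peptide Rhodamine110 substrate. Aprotinin served as the intraplate control.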

SMILES | outcome
CC(=O)O[C@]1(C(C)=O)CC[C@H]2[C@@H]3C[C@H](C)C4=CC(=O)CC[C@]4(C)[C@H]3CC[C@@]21C | inactive
Cc1ccc(C(=O)C(C)CN2CCCCC2)cc1 (centres undefined) | inactive
CC(=O)OCC(=O)[C@@]1(O)[C@H](C)C[C@H]2[C@@H]3CCC4=CC(=O)C=C[C@]4(C)[C@@]3(F)[C@@H](O)C[C@@]21C | inactive
CC(C)n1nc(-c2cc3cc(O)ccc3[nH]2)c2c(N)ncnc21 | inactive
CN(C)CCCOc1nn(Cc2ccccc2)c2ccccc12 | inactive
COc1ccc(CN2CCN(C(c3ccc(F)cc3)c3ccc(F)cc3)CC2)c(OC)c1OC | inactive
Cc1ccccc1C(=O)Nc1ccc(C(=O)N2CCCC(N(C)C)c3ccccc32)cc1 (centres undefined) | inactive
CN1CCN(C(c2ccccc2)c2ccccc2)CC1 | inactive
CC(=O)OCC(=O)[C@@]1(O)CC[C@H]2[C@@H]3CCC4=CC(=O)C=C[C@]4(C)[C@H]3[C@@H](O)C[C@@]21C | inactive
Cc1nc2n(c(=O)c1CCN1CCC(c3noc4cc(F)ccc34)CC1)CCC[C@H]2O | inactive

— PubChem BioAssay (NCATS)
